Inconclusive results are not listed. A call without a number means that no potency is given here. Active and inactive are the calls of the source. The call rests on the fitted dose curve; in most records, active means well fitted curve in the direction sought with a large enough effect; inconclusive means small, poorly fitted or top-dose-only effect, or another doubt; inactive means no such curve, though single readings can be large; an effect the other way counts as inactive or inconclusive. *1 amine or outer side, *2 acyl side, *3 side chain or, on linkers, in order; H or OH if unused. Where a SMILES comes first, the peptide text is derived from it. Bridges are numbered along the chain shown (N, C = ends). X6 = O=C(CCC[*:2])[*:1]
Experiments:
[1] = P-glycoprotein substrates identified in KB-3-1 adenocarcinoma cell line, qHTS therapeutic library screen (AID 1346986); further: nearly all actives have a fitted effect of over 60% in size
Procedure, shortened: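 Viability by CellTiter-Glo after 72 h compound exposure at 37 degree C, 5% CO2. Cytotoxic call: curve class -1.1 to -2.4, maximum response >50%, AC50 < 10 uM, compared across KB-3-1 and P-gp-overexpressing KB-8-5-11.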

[2] = P-glycoprotein substrates identified in KB-8-5-11 adenocarcinoma cell line, qHTS therapeutic library screen (AID 1346987); further: nearly all actives have a fitted effect of over 65% in size
Procedure, shortened: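 In this qHTS, P-gp-rich KB-8-5-11 cells received library compounds across a concentration range. Viability was quantified by luminescence after 72 h at 37 degree C.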

Row | SMILES | Potency [1] | Potency [2]
1 | OCCc1ccc(O[C@@H]2O[C@H](CO)[C@@H](O)[C@H](O)[C@H]2O)c(O)c1 | inactive | inactive
2 | CCN(c1cc(C#CCN2CCOCC2)cc(C(=O)NCc2c(C)cc(C)[nH]c2=O)c1C)C1CCC(N(C)CCOC)CC1 (stereo not given) | inactive | inactive
3 | CC(C)c1ccc(CC(=O)N2CCC[C@@H](c3cccc(OC(C)(C)C(=O)O)c3)C2)cc1 | inactive | inactive
4 | C=C1C[C@]23C[C@H]1CC[C@H]2[C@@]12C=C[C@H](O)[C@@](C)(C(=O)O1)[C@H]2[C@@H]3C(=O)O | inactive | inactive
5 | CC12CCC3C(C)(C)C(O)CCC3(C)C1Cc1c(oc(C(=O)O)cc1=O)O2 (stereo not given) | inactive | inactive
6 | C=C(C(=O)OC)C1CCC2(C)C(O[C@@H]3O[C@H](CO)[C@@H](O)[C@H](O)[C@H]3O)CC(=O)C(C)C2C1O (stereo not given in full) | inactive | inactive
7 | CO/N=C(/C(=O)N[C@@H]1C(=O)N2C(C(=O)O)=C(CSC(=O)c3ccco3)CS[C@H]12)c1csc(N)n1 | inactive | inactive
8 | CCC(=O)N[C@@H]1Cc2ccccc2[C@H](c2ccccc2)C1 | inactive | inactive
9 | CC[C@H](C)[C@@H]1NC(=O)[C@H](Cc2ccc(OC)cc2)NC(=O)CCCSC[C@@H](C(=O)N2CCC[C@H]2C(=O)N[C@@H](CC(C)C)C(=O)NCC(N)=O)NC(=O)[C@H](CC(N)=O)NC(=O)[C@H](CCC(N)=O)NC1=O (Y(Me)IQNCPLG-NH2; linker N-5 via X6) | inactive | inactive
10 | Clc1ccc2c(c1)C1=NCCN1c1c(-c3noc(C4CC4)n3)ncn1-2 | inactive | inactive

Reference: PubChem BioAssay (NCATS)
